Only a selection was taken, and hits are over-represented in it overall.
Dicer inh: human Dicer pre-microRNA cleavage inhibition | z-score at 25 µM | Q9UPY3 | cat-ELCCA pre-miR-21 Dicer processing, chemiluminescence; active compounds read high | hit rate 6% among 47,000 | AID 1347074; in the data active = z-score above about 3, passing the limit was not always enough;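 also: plate controls were vehicle for no effect and no enzyme for full effect; higher signal means more uncleaved substrate so more Dicer inhibition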
* hit, by the source's call.

What do the screens show for `Cc1occc1-c1nnc(SCC(=O)c2ccc(Br)cc2)o1`?
Dicer inh: -1

Results for COC(=O)c1c(C)oc2ccc(O)cc12 ?
Dicer inh: 1.5

Results for CSc1ccc(-c2c(-c3cccs3)cc(-c3ccc(Cl)cc3)n2C)cc1 ?
Dicer inh: 0.36

What do the screens show for `O=C1NC(=S)S/C1=C/c1ccc(Sc2ccc(C(F)(F)F)cn2)c([N+](=O)[O-])c1`?
Dicer inh: 3.4*

How did O=C(c1cc(-c2ccccc2)nc2ccccc12)N1CCOCC1 do in these assays?
Dicer inh: 1.5

How did O=C(Nc1ccc(Cl)cc1)OC1CCSC1 (configuration not stated) do in these assays?
Dicer inh: 0.15

Results for COc1ccc(C(=O)Oc2ccc(Cl)c3cccnc23)cc1OC ?
Dicer inh: 4.5*

What do the screens show for `O=C(O)c1ccc2nsnc2c1`?
Dicer inh: 1

Results for CN(C)/C=N/C(=S)Nc1cccc(C(F)(F)F)c1 ?
Dicer inh: 4.9*

What do the screens show for `O=C(Nc1nc2n(n1)C(c1ccc(Cl)cc1)C=C(c1ccccc1)N2)c1cccs1` (configuration not stated)?
Dicer inh: 1.6

How did CC1(C)c2ccccc2-n2c1cc(O)c(Cc1ccccc1)c2=O do in these assays?
Dicer inh: 0.2

What do the screens show for `O=C(CCSc1nc(-c2ccc3c(c2)OCO3)cc(C(F)(F)F)n1)NC1CC1`?
Dicer inh: 0.49

Results for Cc1ccc(S(=O)(=O)Nc2ccc(O)c(Br)c2)cc1 ?
Dicer inh: 1.4

Results for O=C(CSc1nc2ccccc2nc1N1CCOCC1)NCc1cccs1 ?
Dicer inh: 3*

How did COc1cccc(C2c3c(oc4ccccc4c3=O)C(=O)N2c2nc(C)c(C)s2)c1 (configuration not stated) do in these assays?
Dicer inh: -0.12

How did CC(C)Cc1ccc(C(C)C(=O)O/N=C(\N)c2cccc(Cl)c2)cc1 (configuration not stated) do in these assays?
Dicer inh: -0.74

How did Cc1ccc2c(C)nc(Nc3nc(C)c(CCC(C)C)c(=O)[nH]3)nc2c1 do in these assays?
Dicer inh: 0.48

How did Cc1ccc(/C(O)=C2/C(=O)C(=O)N(CC(C)O)C2c2ccc(O)cc2)cc1 (configuration not stated) do in these assays?
Dicer inh: -0.92

Results for O=C1C(=O)N(CCN2CCOCC2)C(c2cccs2)/C1=C(\O)c1ccccc1 (configuration not stated) ?
Dicer inh: 1.3

Results for c1cncc(-c2nc3ccccc3s2)c1 ?
Dicer inh: 5.6*

How did CCCC(=O)n1c(=O)oc2cc(Br)ccc21 do in these assays?
Dicer inh: 4*

How did O=C(Nc1nnc(SCCN2C(=O)c3ccccc3S2(=O)=O)s1)c1ccccc1 do in these assays?
Dicer inh: 3.5*

Results for Cc1ccc(S(=O)(=O)NC(=S)NNC(C)(C)C)cc1 ?
Dicer inh: -0.38

What do the screens show for `Cc1c(Cl)cccc1NC(=S)NN(C)C`?
Dicer inh: 1.5

Results for O=C1C=C(NC2Cc3ccccc3C2)CC(c2ccc(F)cc2)C1 (configuration not stated) ?
Dicer inh: -0.85

Results for CC(C(=O)O)N1C(=O)C2CCCCC2C1=O (configuration not stated) ?
Dicer inh: 0.89

Results for COC(=O)C(CCSC)NS(=O)(=O)c1cc(C(F)(F)F)cc(C(F)(F)F)c1 (configuration not stated) ?
Dicer inh: 4.8*

What do the screens show for `Cc1sc2c(c1C)C(=O)/C(=C\Nc1ncccn1)S(=O)(=O)N2C`?
Dicer inh: 2

Results for COc1ccccc1OCCSc1nnc2[nH]c(=O)cc(N)n12 ?
Dicer inh: 1.9

Results for CC(C)S(=O)(=O)C/C(N)=N/OS(=O)(=O)c1ccc(Cl)cc1 ?
Dicer inh: -1.5

How did O=C(O)CN1C(=O)c2cccc3cc([N+](=O)[O-])cc(c23)C1=O do in these assays?
Dicer inh: 2.9

What do the screens show for `CCN(CC)Cc1cc(O)c(CN(CC)CC)cc1O`?
Dicer inh: -2

Results for Cc1ccccc1NC(=O)N(Cc1ccco1)C(=O)CC#N ?
Dicer inh: 0.76

Results for C=CCN1C(=O)C(O)(c2c[nH]c3ccccc23)c2cc(Br)ccc21 (configuration not stated) ?
Dicer inh: 2

What do the screens show for `CCCc1nn(-c2ccc(Cl)cc2)cc1C(=O)Nc1ccc(Cl)cc1`?
Dicer inh: -1.2

How did O=C(OCCn1ncc2ccccc2c1=O)c1ccc2c(c1)CCO2 do in these assays?
Dicer inh: 0.86

Results for Nc1ccc(-c2nc3ccccc3o2)cc1 ?
Dicer inh: 1.6

What do the screens show for `O=S(=O)(c1sc(Br)cc1Br)N1CCCC1`?
Dicer inh: 1.1

How did Cc1ccsc1C1N=C(N)Nc2nc3ccccc3n21 (configuration not stated) do in these assays?
Dicer inh: -0.18

How did Cc1ccc(-c2nnc3c4c5c(sc4ncn23)CCCC5)cc1 do in these assays?
Dicer inh: 0.37

Results for CC1=C(C(=O)OC(C)(C)C)C(c2ccccc2)NC(=O)N1C (configuration not stated) ?
Dicer inh: 0.75

What do the screens show for `Cc1cc(Nc2ccccc2C)c2cccc(C)c2n1`?
Dicer inh: -1.1

How did Cc1nc(-c2ccccn2)[nH]c(=O)c1Cl do in these assays?
Dicer inh: 0.11

What do the screens show for `O=C1c2cccc3c(N4CCCC4)ccc(c23)C(=O)N1c1ccccc1`?
Dicer inh: 2

Screening data: PubChem BioAssay, Center for Chemical Genomics, University of Michigan
